High-throughput results from PubChem BioAssay.
The list is not random: actives were taken first. Their share in the collection is about 1.3%.
LAP4-GFP MLPCN: modulators of TOR pathway LAP4-GFP in S. cerevisiae; S. cerevisiae LAP4-GFP multiplex, flow cytometry GFP, 3 h; median GFP as percent of DMSO wells; GFP response vs DMSO, % at 10 µM; 320,000 tested, 0.34% active; AID 2023;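 active = GFP response vs DMSO above a set limit, about the screen mean plus 3 SD, cut at about 150% in these data; inconclusive = under 70 cell events counted for the yeast strain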
Efflux pump inh: antifungal efflux pump inhibition, Nile Red retention. S. cerevisiae Candida pump triplex. inhibition, % at 10 µM. 330,000 tested, 0.44% active;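 active = plate passing quality check with inhibition over a set limit, or well fluorescence over plate mean plus 4 SD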;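 also: Nile Red retained in pooled yeast measured as flow cytometry median fluorescence; 0% = buffer negative control and 100% = Enniatin B positive control; higher means more Nile Red kept so more efflux inhibition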
MEP2 TOR yeast: alters MEP2-GFP fluorescence in TOR pathway yeast screen | S. cerevisiae MEP2-GFP strain, flow cytometry GFP, 3 h; 100% = DMSO control level | GFP response vs DMSO, % at 10 µM | 330,000 tested, 0.51% active;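 active = GFP response versus DMSO above a set limit, roughly screen mean plus 3 SD, cut at about 180% in these data; inconclusive = fewer than 70 cells counted for a yeast strain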;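 also: median GFP fluorescence of the barcode-gated MEP2-GFP cells per well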
RPL19A TOR yeast: yeast TOR pathway RPL19A-GFP modulation | 330,000 tested, 0.3% active | S. cerevisiae RPL19A-GFP strain, flow cytometry, 3 h; hits give low values | percent response vs DMSO, % at 10 µM | AID 2025;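 active = percent response vs DMSO below 50%; inconclusive = fewer than 70 events counted for the yeast strain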;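 also: median channel GFP fluorescence of the barcoded RPL19A-GFP strain; ratio of sample median GFP to plate DMSO average so 100% = DMSO; lower means less RPL19A-GFP as with rapamycin TOR inhibition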
CIT2-GFP yeast: alters CIT2-GFP fluorescence in TOR pathway yeast screen | S. cerevisiae CIT2-GFP strain, flow cytometry, 3 h; 100 means same as DMSO wells | GFP response vs DMSO, % at 10 µM | 320,000 tested, 0.065% active | AID 2029;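 active = GFP response relative to DMSO above a set limit, near the screen mean plus 3 SD, cut at about 150% in these data; inconclusive = Fewer than 70 cells measured for a yeast strain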;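 also: ratio of well median GFP fluorescence to mean of DMSO wells on the plate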
AGP1 TOR yeast: yeast TOR pathway AGP1-GFP modulation; S. cerevisiae AGP1-GFP multiplex flow cytometry, 3 h; GFP as percent of DMSO wells; GFP response vs DMSO, % at 10 µM; 320,000 tested, 0.02% active;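 active = GFP response relative to DMSO above a set limit, near screen average plus 3 SD, cut at about 150% in these data; inconclusive = fewer than 70 cells counted for the yeast strain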;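 also: median GFP channel fluorescence of the gated AGP1 strain per well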
* = called active by the depositor; ? = inconclusive; . = no result shown; [ ] = remark or other dose.

SMILES | LAP4-GFP MLPCN | Efflux pump inh | MEP2 TOR yeast | RPL19A TOR yeast | CIT2-GFP yeast | AGP1 TOR yeast
O=C(Cc1ccc(Cl)cc1)Nc1ccc(Br)cn1 | 111.4 | 0.4 | 187.2* | 70.8 | 83.0 | 26.1
COc1cc2cc(C(N)=O)c(N)nc2cc1OC | 97.4 | -0.2 | 215.6*[may fluoresce violet] | 44.0*[may fluoresce violet] | ? | ?
Cn1nc(-c2ccc(Cl)cc2)nc2c(=O)n(C)c(=O)nc1-2 | 203.0* | 0.0 | 110.6 | 51.8 | 61.5 | 105.4
CC(=O)N1CCc2cc(S(=O)(=O)NCc3ccc(C)cc3)ccc21 | 81.2 | -0.1 | 89.1 | 90.8 | 98.2 | 92.1
O=C1CN(C(=O)NCC(=O)N2CCCC2)c2ccccc2N1 | 89.2 | 0.5 | 96.6 | 96.0 | 91.9 | 95.2
CC1(C)Cc2cccc(OCC(=O)Nc3ccccc3C(F)(F)F)c2O1 | 113.0 | 1.9 | 128.9 | 104.2 | 103.5 | 103.7
CC1=CC(C)[C@H](/C=N/n2c(=O)[nH]c3c([nH]c4ccc(C)cc43)c2=O)C(C)C1 (some centres not stated) | 72.6 | 0.5 | 266.2*[may fluoresce violet] | 44.1*[may fluoresce violet] | ? | ?
Cc1ccc(C(=O)N2CCC3(CC2)Oc2ccc(F)cc2C(=O)C32CC(c3ccccc3)=NO2)s1 (configuration not stated) | 106.4 | 3.2 | 85.2 | 98.1 | 68.5 | 83.0
Fc1ccc(C2CC(c3ccco3)=NN2c2ccccc2)cc1 (configuration not stated) | 107.1 | -0.2 | 103.5 | 96.4 | 95.6 | 101.0
O=c1cc(Nc2cccc(Br)c2)[nH]c(=O)[nH]1 | 99.0 | 0.2 | 107.1 | 103.1 | . | 104.1
Cc1ccc(CSCC(=O)N2CCOCC2)cc1 | 72.3 | -0.1 | 235.7*[may fluoresce violet] | 56.1 | ? | ?
CC1CN(C(=O)COC(=O)c2ccc(O)cc2)CC(C)O1 (configuration not stated) | 63.1 | 0.0 | ? | 22.7*[may fluoresce violet] | ? | ?
COc1ccc(NS(=O)(=O)c2cccc3ccccc23)cc1 | 183.5* | -0.1 | 93.5 | 70.7 | 87.1 | 95.7
Cc1c(NC(=O)CN2CCN(C(c3ccccc3)c3ccccc3)CC2)c(=O)n(-c2ccccc2)n1C | 93.8 | 0.0 | 487.4*[may fluoresce violet] | 27.1*[may fluoresce violet] | ? | ?
CS(=O)(=O)N(CC(=O)NCCSCc1cccc(Cl)c1)c1ccc(F)cc1 | 93.9 | 0.1 | 105.4 | 104.8 | 98.2 | 94.2
CCOc1ccccc1NC1=C(Cl)C(=O)N(c2ccc(OC)cc2)C1=O | 102.8 | -0.2 | 98.9 | 100.3 | 97.1 | 94.3
NC(=O)c1cccc(-c2noc(-c3ccccc3F)n2)c1 | 69.1 | 0.0 | 202.7*[may fluoresce violet] | 87.5 | ? | 16.8
CCNS(=O)(=O)c1ccc(CCC(=O)N2CCN(Cc3ccccc3)CC2)cc1 | 95.0 | -0.1 | 102.3 | 100.7 | 104.8 | 96.9
COc1ccccc1CNC(=O)CN(C)S(=O)(=O)c1ccc(Br)s1 | ? | 0.7 | ? | 21.3*[may fluoresce violet] | ? | ?
CC1CCN(C(=O)Cn2cc(S(=O)(=O)CC(=O)N3CCOCC3)c3ccccc32)CC1 | 97.5 | -0.1 | 101.0 | 104.5 | 106.8 | 103.7
CN1CCC/C1=C1/C(=O)N(c2ccccc2)N=C1NC(=O)Nc1cccc(Cl)c1 | 106.0 | 0.1 | 98.5 | 93.1 | 92.2 | 96.1
CN(CCCNC(=O)c1cc2c(=O)[nH]c3ccccc3c2n1C)Cc1ccccc1 | 129.4 | 0.1 | 90.6 | 31.0*[may fluoresce violet] | ? | ?
CCSC1(SCC)N=C(N)C2(C#N)C(c3ccccc3)NC3=C(CCC3)C12C#N (configuration not stated) | 96.6 | 0.1 | 277.4*[may fluoresce violet] | 42.1*[may fluoresce violet] | ? | 19.9
O=C(CC(O)CCc1ccccc1)c1ccc(O)cc1 (configuration not stated) | 109.9 | -0.1 | 105.7 | 112.2 | 112.1 | 111.8
O=c1cc(-c2c(F)c(F)c(F)c(F)c2F)oc2c(F)c(F)c(F)c(F)c12 | 176.8* | 0.1 | 103.0 | 94.2 | 114.5 | 104.0
SMILES | LAP4-GFP MLPCN | Efflux pump inh | MEP2 TOR yeast | RPL19A TOR yeast | CIT2-GFP yeast | AGP1 TOR yeast
Cc1ccc(OCc2ccc(C(=O)Nc3nccs3)o2)cc1C | 75.6 | -0.2 | 255.3*[may fluoresce violet] | 14.7*[may fluoresce violet] | ? | ?
COc1ccc(OCc2nc3ccc(S(=O)(=O)Nc4ccccc4Cl)cc3[nH]2)cc1 | 72.5 | 0.2 | 180.9*[may fluoresce violet] | 26.8*[may fluoresce violet] | ? | ?
Cc1ccc(C(=O)NCCCNC(=O)Cc2ccc(Cl)cc2)cn1 | 102.2 | -0.1 | 101.9 | 102.6 | 101.7 | 112.4
O=C(Nc1sc2c(c1C(=O)O)CCCC2)c1ccccc1Cl | 86.8 | -0.2 | 122.0 | 113.0 | 115.2 | 98.0
COc1ccc(CNC(=O)CSc2nnc3c(n2)[nH]c2ccccc23)cc1 | 97.7 | 0.5 | 98.5 | 96.8 | 94.6 | 101.0
Cc1ccc(S(=O)(=O)NNC(=O)c2cc3cc4ccccc4nc3s2)cc1 | 93.4 | 0.0 | 597.6*[may fluoresce violet] | 44.6*[may fluoresce violet] | ? | 20.1
CCC(=O)NC(Nc1c(C)n(C)n(-c2ccccc2)c1=O)C(Cl)(Cl)Cl (configuration not stated) | 92.7 | -0.4 | 105.0 | 105.5 | 101.9 | 102.1
NS(=O)(=O)c1ccc(N2N=C(c3ccc(Br)cc3)CC2c2ccc(F)cc2)cc1 (configuration not stated) | 62.6 | 0.2 | 169.3 | 37.3*[may fluoresce violet] | ? | ?
N=c1oc2cc(O)ccc2cc1C(=O)Nc1ccc(F)cc1 | 71.8 | 0.2 | 835.9*[may fluoresce violet] | 41.0*[may fluoresce violet] | ? | 19.4
CC(C)[C@H](NC(=O)c1ccco1)C(=O)OCC(=O)Nc1ccc(Cl)c(S(=O)(=O)N(C)C)c1 | 59.3 | 0.4 | 178.0*[may fluoresce violet] | 21.5*[may fluoresce violet] | ? | ?
Cc1ccccc1CN1C(=O)C2(OCCCO2)c2ccccc21 | 110.2 | 0.2 | 115.7 | 109.8 | 107.0 | .
CC(Oc1ccc(Cl)cc1)C(=O)Nc1ccc(S(=O)(=O)N2CCOCC2)cc1 (configuration not stated) | 93.2 | 0.0 | 275.4*[may fluoresce violet] | 58.4 | ? | 25.8
Nc1c(NC=O)c(=O)n(Cc2ccccc2)c(=O)n1Cc1ccccc1 | 108.0 | -0.1 | 98.1 | 99.8 | 98.2 | 104.9
CCCC(NC(=O)CCc1c(C)c2cc3c(-c4ccccc4)coc3cc2oc1=O)C(=O)O (configuration not stated) | 100.3 | 0.1 | 288.1*[may fluoresce violet] | 64.6 | ? | ?
O=C(c1ccc(NS(=O)(=O)c2ccc(F)cc2)cc1)N1CCC1 | 100.2 | 0.8 | 100.1 | 93.2 | 89.6 | 99.3
O=c1cc(CSc2ccc(Cl)cc2)nc(-c2ccccc2)[nH]1 | 98.3 | -0.1 | 99.6 | 98.9 | 104.3 | 102.5
CCCOc1ccc(/C(O)=C2\C(=O)C(=O)N(c3ccccn3)C2c2ccccc2F)cc1C (configuration not stated) | 99.4 | 0.5 | 100.2 | 104.4 | 105.6 | 98.9
